# Assay outcomes (PubChem)
# Most compounds without a hit are left out; they make up all but 19% or so of the library.
# HT1080NT lethal – kills 2HG-producing HT-1080-NT fibrosarcoma cells | actives 1.6% (n = 360,000) | HT-1080-NT fibrosarcoma viability, CellTiter-Glo ATP luminescence, 48 h | AID 686970 | Potency, µM (series often up to 46.1 µM), inactives show at the top dose activity, negative = less viability, actives largely listed as cytotoxic;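 note: NT is the 2HG producing partner of a matched IDH1 knockdown line; potency is the fitted concentration of half-maximal effect; 0% = DMSO-treated cells and -100% = media-only wells without cells; nearly all actives have a fitted effect of over 55% in size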
#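 Compounds were tested in concentration-response format on HT-1080-NT cells for 48 hours at 37 degrees C. Cell viability came from CellTiter-Glo luminescence; curves were classified by r2, response magnitude and activity.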
# IL-1B inflam inh – inhibitors of inflammasome signaling (IL-1 beta secretion); THP-1 LPS/ATP IL-1B secretion, AlphaLISA, 16 h; hits give low values; activity change, % at 57.5 µM; actives 4.7% (n = 360,000); AID 743279; in the data active = activity change below about -50%; inconclusive = mostly about -30% to -49%
#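 Secreted IL-1B measured by AlphaLISA bead assay after 16 h compound exposure of THP-1 cells; compounds (final up to 57.5 uM) added 1 h before LPS (250 ng/mL) and ATP (1.25 mM) stimulation; lower signal means less secretion.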
# HT1080 IDH1KD tx – HT-1080 IDH1 knockdown cell toxicity (counter line) | HT-1080 IDH1 knockdown viability, ATP luminescence, 48 h | Potency, µM (titrated, usually from 46.1 µM), for the others: at the top dose activity, negative = toxicity, usual class: cytotoxic | actives 2% (n = 360,000) | AID 686971;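 note: potency is the fitted concentration of half-maximal effect; 0% = DMSO wells and -100% = cell-free medium wells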
#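 Assay cells: HT-1080 with IDH1 knockdown, 750 per well, RPMI/5% FBS. Exposure: 48 h at 37 °C following 2 h pre-incubation. Read: CellTiter-Glo luminescence; fitted concentration-response, curve class assigned.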
# DT40 TDP1 no CPT – qHTS for Inhibitors of human tyrosyl-DNA phosphodiesterase 1 (TDP1): qHTS in cells in absence of CPT; DT40 Tdp1-/- hTDP1 cells, no CPT, ATP luminescence, 48 h; Potency, µM (doses to about 46.2 µM), for the others: at the highest dose activity change, negative = growth inhibition, usual class: inhibitors; actives 15% (n = 420,000); note: potency is the fitted concentration of half-maximal effect; nearly all actives have a fitted effect of over 55% in size
#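 Seeded 400 DT40-hTDP1 cells/well (vehicle DMSO, no 20 nM CPT); pinned compounds; ≥48 hr at 37 °C; CellTiter-Glo luminescence as viability measure.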
# TDP1 cell CPT – DT40-hTDP1 cell growth loss with CPT; chicken DT40 Tdp1-/-;hTDP1 cells + 20 nM CPT, ATP luminescence, 48 h; Potency, µM (highest dose often 46.2 µM), without a hit: top-dose activity change, negative = growth inhibition, most hits filed as inhibitors; actives 12% (n = 420,000); AID 686979; note: potency is the fitted concentration of half-maximal effect; nearly all actives have a fitted effect of over 55% in size
#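 Cell growth measured by CellTiter-Glo luminescence after a minimum 48 h, 37 C compound exposure with 20 nM CPT in Tdp1-knockout DT40 cells stably expressing hTDP1, seeded 400/well; qHTS titration format.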
# Numbers without * were called inactive; ? = inconclusive; nt = not tested or not shown. Unless noted, calls come from the whole dose curve; as a rule, active = well fitted curve in the direction sought with a large enough effect; inconclusive = small, poorly fitted or top-dose-only effect, or another doubt; inactive = no such curve, though single readings can be large; an effect the other way counts as inactive or inconclusive. Unless noted, % is set by controls: 0 for no effect and ±100 for the full control effect.
SMILES,HT1080NT lethal,IL-1B inflam inh,HT1080 IDH1KD tx,DT40 TDP1 no CPT,TDP1 cell CPT
CCCC[N+](CC#CCO)(CC#Cc1ccccc1)CCCC,-7.3%,-14.0,-18.0%,9.2µM*,?
O=C(COC(=O)C1(c2ccccc2F)CCCC1)NCc1cccs1,-10.5%,?,-1.5%,23.1µM*,?
Cc1ccc2c(C)c(C(=O)N3CCN(c4ncccn4)CC3)oc2c1C,-13.9%,-5.9,-12.2%,16.4µM*,20.6µM*
N#C/C(=C\c1ccco1)C(=O)Nc1cccc2ncccc12,8.8%,-8.7,8.9%,1.1%,-0.7%
CCOC(=O)N1CCN(C(=O)CCN2C(=O)/C(=C\c3ccc(OC)c(OC)c3)SC2=S)CC1,-0.5%,-2.6,0.6%,-5.7%,-0.9%
COCCSc1nnc(NC(=O)CSCc2ccccc2)s1,?,14.7,?,-11.6%,-11.5%
CCOc1cc(NC(=S)Nc2cccc(OC)c2)c(OCC)cc1NC(=O)C(C)C,6.8%,-24.9,0.0%,-27.8%,-23.0%
COc1ccccc1NC(=O)Cn1c(=O)n(CCc2c[nH]c3ccccc23)c(=O)c2cccnc21,4.2%,-10.3,2.6%,-62.3%,?
Cc1ccccc1C(=O)N1CCC(C(=O)N(C)CCOc2ccccc2)CC1,-3.6%,-4.6,-3.1%,?,?
Cc1cc(C)c(NC(=O)CSc2nc3ccccc3c3nc(CCn4cncc4C)nn23)c(C)c1,nt,nt,nt,14.6µM*,13µM*
COC(=O)C(C)N(C(=O)c1ccc(Cl)cc1)c1c(C)cccc1C (configuration not stated),5.7%,4.7,-1.1%,?,14.6µM*
COc1ccccc1NC(=O)CCN1C(=O)/C(=C/c2cc(OC)c(OC)c(OC)c2)SC1=S,-0.2%,-2.4,1.9%,14.6µM*,?
O=C(CCn1ccc2cc(S(=O)(=O)N3CCCC3)ccc21)NCc1cccc(Br)c1,nt,nt,nt,?,18.4µM*
Cc1ccccc1OCc1nnc(SCc2cc(=O)[nH]c3ccccc23)n1-c1ccccc1,-19.7%,?,-19.4%,?,?
O=C(NCc1nnc2n1CCN(Cc1ccccc1C(F)(F)F)CC2)c1ccncc1,nt,nt,nt,-7.3%,-22.1%
C=CCSc1nc2c(C(=O)OCC)nnn2c2ccccc12,-8.1%,2.4,-12.5%,9.2µM*,?
COc1ccc(C2=CSC3=NCCN23)cc1Br,-2.1%,nt,-2.5%,?,14.4%
Cc1cc(C(=O)Nc2cccnc2)no1,3.7%,-13.0,2.8%,?,?
Cc1cc(OCCN2CCOCC2)ccc1Cl,3.8%,13.7,2.6%,1.4%,-18.2%
C#CC(=O)N(c1cccc(OC)c1)C(C(=O)NC1CCCC1)c1cccs1 (configuration not stated),0.251µM*,-101.8*,39.8µM*,2.31µM*,1.03µM*
CN1CCC(=O)N(CCSc2ccc(Br)cc2)CC1,1.9%,-18.8,-3.5%,?,-12.7%
Cc1cccc(N2CCN(C(=O)CC(NC(=O)c3ccccc3)c3ccccc3)CC2C)c1 (configuration not stated),-0.4%,-11.1,8.8%,29.1µM*,?
Cc1cccc(NC2=NC(=S)N(c3ccc(C(=O)O)cc3)C23CCCCC3)c1,1.3%,25.5,-2.3%,5.6%,?
Cc1nc2ccc(NC(=O)c3cccc(S(=O)(=O)N4CC(C)OC(C)C4)c3)cc2s1 (configuration not stated),-4.6%,10.7,-8.2%,11.6µM*,7.31µM*
CN1CCN(c2nc(-c3ccc(Cl)s3)cs2)CC1,0.6%,-15.5,0.8%,?,2.1%
SMILES,HT1080NT lethal,IL-1B inflam inh,HT1080 IDH1KD tx,DT40 TDP1 no CPT,TDP1 cell CPT
N#CCC(=O)N/N=C\c1cc(Br)ccc1OC/C=C/c1ccccc1,-18.8%,-20.7,?,25.9µM*,14.6µM*
COc1ccc(NC(=O)C2CCCN(S(=O)(=O)c3ccc4c(c3)CCCN4C(C)=O)C2)cc1Cl (configuration not stated),4.7%,27.2,5.7%,?,20.6µM*
CCOC(=O)c1ccc(-c2cccc(-c3cc(=O)oc4cc(OC)cc(OC)c34)c2)cc1,1.2%,19.3,7.9%,?,?
O=C(NCCO)C1CCN(C(=O)c2ccc(-c3ccccc3)cc2)CC1,-2.2%,-8.1,1.3%,-15.5%,?
O=S(=O)(c1ccc(Br)cc1)c1cnc2ccccc2n1,?,-100.6*,?,?,25.9µM*
CCn1cc(S(=O)(=O)c2ccc(Cl)cc2)c(=O)c2cc(OC)ccc21,24.5%,-9.2,0.1%,2.9%,-10.6%
COc1ccc(-n2nnc3c(SC(C(C)=O)C(=O)N(C)C)ncnc32)cc1 (configuration not stated),3.2%,0.0,17.5%,16.4µM*,18.4µM*
COc1cccc(C(c2nnnn2C(C)(C)C)N2CCN(C3CCCCC3)CC2)c1OC (configuration not stated),-2.2%,-25.0,0.8%,-9.0%,-21.5%
C#Cc1cccc(C(=O)N2CCCC(Nc3cccc(F)c3)C2)c1 (configuration not stated),2.7%,-15.8,-11.6%,3.9%,-10.4%
CCOC(=O)/C(C#N)=C/c1cc2ccccc2nc1N1CCOCC1,-0.8%,24.9,0.6%,-8.9%,20.2%
CNC(=O)C1Cc2c(-c3cccc(F)c3)ccnc2O1 (configuration not stated),25.1%,17.3,25.6%,4.5%,-10.7%
COc1ccccc1CNC(=O)CCn1cnc2ccccc2c1=O,nt,nt,nt,-21.7%,-2.6%
CCOc1ccc(OCC)c(Nc2cc(C)nc3nc(C)nn23)c1,-9.9%,-13.1,-25.2%,?,18.4µM*
COc1ccccc1N1CCN(C(=O)CCCCn2c(=O)[nH]c3ccsc3c2=O)CC1,2.3%,-0.1,2.1%,16.4µM*,?
CC1=C(c2ccc(C)c(C)c2)S(=O)(=O)N=C1N1CCC(C(=O)NCc2ccc(C)o2)CC1,nt,nt,nt,-16.9%,4.5%
O=C(Cn1cc(S(=O)(=O)Cc2ccc(F)cc2)c2ccccc21)NCc1ccccc1Cl,nt,nt,nt,20.6µM*,?
CCOc1ccc(NS(=O)(=O)c2ccc(-c3cc(C)no3)s2)cc1,nt,nt,nt,18.4µM*,?
CC(=O)c1cccc(NC(=O)c2ccc(Cl)c(S(=O)(=O)N3CCOCC3)c2)c1,nt,nt,nt,0.461µM*,?
COc1ccc(-n2cnc(N)c2C(=O)c2cccc([N+](=O)[O-])c2)cc1,?,-3.0,?,?,16.4µM*
COc1ccc(OC)c(NC(=O)Cn2nc(C)c3ccccc3c2=O)c1,9.5%,0.0,1.0%,-14.3%,-4.8%
